According to PMC5540273 (PLoS ONE, 2017):

Experiments:
YSK4 = tested on: T1, YSK4
T1 construct: gene MAP3K19

AAK1 = settings: concentration: 1 μM, replicates: in singlicate; n = 1
ABL1-nonphosphorylated = settings: concentration: 1 μM, replicates: in singlicate; n = 1
ABL1-phosphorylated = settings: concentration: 1 μM, replicates: in singlicate; n = 1
ABL2 = settings: concentration: 1 μM, replicates: in singlicate; n = 1
ACVR1B = settings: concentration: 1 μM, replicates: in singlicate; n = 1
ACVR1 = settings: concentration: 1 μM, replicates: in singlicate; n = 1
ACVR2A = settings: concentration: 1 μM, replicates: in singlicate; n = 1
ACVR2B = settings: concentration: 1 μM, replicates: in singlicate; n = 1
ACVRL1 = settings: concentration: 1 μM, replicates: in singlicate; n = 1
ADCK3 = tested on: T2, ADCK3; settings: concentration: 1 μM, replicates: in singlicate; n = 1
T2 construct: gene CABC1

ADCK4 = settings: concentration: 1 μM, replicates: in singlicate; n = 1
AKT1 = settings: concentration: 1 μM, replicates: in singlicate; n = 1
AKT2 = settings: concentration: 1 μM, replicates: in singlicate; n = 1
AKT3 = settings: concentration: 1 μM, replicates: in singlicate; n = 1
ALK = settings: concentration: 1 μM, replicates: in singlicate; n = 1
AMPK-alpha1 = tested on: T3, AMPK-alpha1; settings: concentration: 1 μM, replicates: in singlicate; n = 1
T3 construct: gene PRKAA1

p38-alpha = tested on: T4, p38-alpha
T4 construct: gene MAPK14

p38-beta = tested on: T5, p38-beta
T5 construct: gene MAPK11
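Throughout, for %Inh: KINOMEscan kinase panel screen.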
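Throughout, for Kd: kd values determined as follow-up on hits from a single-replicate KINOMEscan panel screen.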

## O=C(Nc1n[nH]c2cc(-c3cccc(F)c3)ccc12)C1CC1 [SB-735464]
YSK4
  Kd: 310 nM
AAK1
  %Inh: 26%
ABL1-nonphosphorylated
  %Inh: 64%
ABL1-phosphorylated
  %Inh: 43%
ABL2
  %Inh: 8%
ACVR1B
  %Inh: 10%
ACVR1
  %Inh: 36%
ACVR2A
  %Inh: 32%
ACVR2B
  %Inh: 50%
ACVRL1
  %Inh: 4%
ADCK3
  %Inh: 0%
ADCK4
  %Inh: 0%
AKT1
  %Inh: 0%
AKT2
  %Inh: 0%
AKT3
  %Inh: 19%
ALK
  %Inh: 0%
AMPK-alpha1
  %Inh: 10%

## O=C(NOCC1CC1)c1ccc(F)c(F)c1Nc1ccc(I)cc1Cl
AAK1
  %Inh: 0%
ABL1-nonphosphorylated
  %Inh: 0%
ABL1-phosphorylated
  %Inh: 0%
ABL2
  %Inh: 0%
ACVR1B
  %Inh: 0%
ACVR1
  %Inh: 0%
ACVR2A
  %Inh: 0%
ACVR2B
  %Inh: 0%
ACVRL1
  %Inh: 0%
ADCK3
  %Inh: 0%
ADCK4
  %Inh: 0%
AKT1
  %Inh: 0%
AKT2
  %Inh: 0%
AKT3
  %Inh: 0%
ALK
  %Inh: 0%
AMPK-alpha1
  %Inh: 0%

## CN(C1=C(c2ccccc2)C(=O)NC1=O)c1ccccc1 [SB-334860]
AAK1
  %Inh: 7%
ABL1-nonphosphorylated
  %Inh: 0%
ABL1-phosphorylated
  %Inh: 0%
ABL2
  %Inh: 0%
ACVR1B
  %Inh: 0%
ACVR1
  %Inh: 1%
ACVR2A
  %Inh: 0%
ACVR2B
  %Inh: 4%
ACVRL1
  %Inh: 0%
ADCK3
  %Inh: 12%
ADCK4
  %Inh: 15%
AKT1
  %Inh: 0%
AKT2
  %Inh: 23%
AKT3
  %Inh: 0%
ALK
  %Inh: 0%
AMPK-alpha1
  %Inh: 0%

## Cc1cccc(-c2nc(-c3ccc(S(C)(=O)=O)cc3)sc2-c2ccncc2)c1
p38-alpha
  Kd: 540 nM
AAK1
  %Inh: 8%
ABL1-nonphosphorylated
  %Inh: 0%
ABL1-phosphorylated
  %Inh: 0%
ABL2
  %Inh: 29%
ACVR1B
  %Inh: 0%
ACVR1
  %Inh: 0%
ACVR2A
  %Inh: 0%
ACVR2B
  %Inh: 0%
ACVRL1
  %Inh: 0%
ADCK3
  %Inh: 0%
ADCK4
  %Inh: 0%
AKT1
  %Inh: 0%
AKT2
  %Inh: 20%
AKT3
  %Inh: 0%
ALK
  %Inh: 5%
AMPK-alpha1
  %Inh: 1%

## Fc1ccc(-c2ncn(CCCN3CCOCC3)c2-c2cccnc2)cc1 [SB-211743]
AAK1
  %Inh: 0%
ABL1-nonphosphorylated
  %Inh: 30%
ABL1-phosphorylated
  %Inh: 34%
ABL2
  %Inh: 0%
ACVR1B
  %Inh: 0%
ACVR1
  %Inh: 2%
ACVR2A
  %Inh: 0%
ACVR2B
  %Inh: 0%
ACVRL1
  %Inh: 6%
ADCK3
  %Inh: 1%
ADCK4
  %Inh: 0%
AKT1
  %Inh: 0%
AKT2
  %Inh: 0%
AKT3
  %Inh: 10%
ALK
  %Inh: 0%
AMPK-alpha1
  %Inh: 4%

## Cc1cccc(Cn2ccn3c(=O)cc(N4CCOCC4)nc23)c1 [GSK2297542]
AAK1
  %Inh: 15%
ABL1-nonphosphorylated
  %Inh: 7%
ABL1-phosphorylated
  %Inh: 0%
ABL2
  %Inh: 13%
ACVR1B
  %Inh: 0%
ACVR1
  %Inh: 0%
ACVR2A
  %Inh: 0%
ACVR2B
  %Inh: 4%
ACVRL1
  %Inh: 6%
ADCK3
  %Inh: 27%
ADCK4
  %Inh: 44%
AKT1
  %Inh: 0%
AKT2
  %Inh: 4%
AKT3
  %Inh: 0%
ALK
  %Inh: 36%
AMPK-alpha1
  %Inh: 1%

## O=C1NC(=O)C(N2CCc3ccccc32)=C1c1cccc(Cl)c1 [SB-408010]
AAK1
  %Inh: 2%
ABL1-nonphosphorylated
  %Inh: 33%
ABL1-phosphorylated
  %Inh: 0%
ABL2
  %Inh: 10%
ACVR1B
  %Inh: 14%
ACVR1
  %Inh: 0%
ACVR2A
  %Inh: 0%
ACVR2B
  %Inh: 7%
ACVRL1
  %Inh: 13%
ADCK3
  %Inh: 17%
ADCK4
  %Inh: 0%
AKT1
  %Inh: 5%
AKT2
  %Inh: 0%
AKT3
  %Inh: 5%
ALK
  %Inh: 0%
AMPK-alpha1
  %Inh: 0%

## COc1cc2ncn(-c3cc(OCc4sccc4Cl)c(C(N)=O)s3)c2cc1OC [GSK448459]
AAK1
  %Inh: 42%
ABL1-nonphosphorylated
  %Inh: 0%
ABL1-phosphorylated
  %Inh: 3%
ABL2
  %Inh: 17%
ACVR1B
  %Inh: 0%
ACVR1
  %Inh: 18%
ACVR2A
  %Inh: 0%
ACVR2B
  %Inh: 0%
ACVRL1
  %Inh: 0%
ADCK3
  %Inh: 0%
ADCK4
  %Inh: 39%
AKT1
  %Inh: 0%
AKT2
  %Inh: 1%
AKT3
  %Inh: 0%
ALK
  %Inh: 21%
AMPK-alpha1
  %Inh: 0%

## NS(=O)(=O)c1cccc(-c2ccc3ncc(N4CCOCC4)nc3c2)c1 [GSK1535721]
YSK4
  Kd: 3400 nM
AAK1
  %Inh: 26%
ABL1-nonphosphorylated
  %Inh: 1%
ABL1-phosphorylated
  %Inh: 0%
ABL2
  %Inh: 0%
ACVR1B
  %Inh: 0%
ACVR1
  %Inh: 21%
ACVR2A
  %Inh: 0%
ACVR2B
  %Inh: 0%
ACVRL1
  %Inh: 0%
ADCK3
  %Inh: 28%
ADCK4
  %Inh: 9%
AKT1
  %Inh: 0%
AKT2
  %Inh: 4%
AKT3
  %Inh: 0%
ALK
  %Inh: 6%
AMPK-alpha1
  %Inh: 1%

## Cc1c2ccc(N(C)c3ccnc(Nc4cccc(S(N)(=O)=O)c4)n3)cc2nn1Cc1ccccc1.Cl.Cl [GW787226]
AAK1
  %Inh: 2%
ABL1-nonphosphorylated
  %Inh: 98.4%
ABL1-phosphorylated
  %Inh: 61%
ABL2
  %Inh: 71%
ACVR1B
  %Inh: 6%
ACVR1
  %Inh: 0%
ACVR2A
  %Inh: 0%
ACVR2B
  %Inh: 0%
ACVRL1
  %Inh: 12%
ADCK3
  %Inh: 0%
ADCK4
  %Inh: 0%
AKT1
  %Inh: 0%
AKT2
  %Inh: 0%
AKT3
  %Inh: 0%
ALK
  %Inh: 0%
AMPK-alpha1
  %Inh: 17%

## COCCNC(=O)c1ccc(-c2cc(C(=O)NC3CC3)cc(F)c2C)cc1 [GW868318]
p38-alpha
  Kd: 7.3 nM
p38-beta
  Kd: 88 nM
AAK1
  %Inh: 0%
ABL1-nonphosphorylated
  %Inh: 43%
ABL1-phosphorylated
  %Inh: 28%
ABL2
  %Inh: 12%
ACVR1B
  %Inh: 17%
ACVR1
  %Inh: 7%
ACVR2A
  %Inh: 12%
ACVR2B
  %Inh: 0%
ACVRL1
  %Inh: 9%
ADCK3
  %Inh: 14%
ADCK4
  %Inh: 0%
AKT1
  %Inh: 0%
AKT2
  %Inh: 15%
AKT3
  %Inh: 26%
ALK
  %Inh: 51%
AMPK-alpha1
  %Inh: 20%

## NS(=O)(=O)c1cccc(-c2ccc3nccc(-c4cccc(S(N)(=O)=O)c4)c3c2)c1 [GW867253]
AAK1
  %Inh: 27%
ABL1-nonphosphorylated
  %Inh: 36%
ABL1-phosphorylated
  %Inh: 15%
ABL2
  %Inh: 0%
ACVR1B
  %Inh: 0%
ACVR1
  %Inh: 0%
ACVR2A
  %Inh: 0%
ACVR2B
  %Inh: 0%
ACVRL1
  %Inh: 0%
ADCK3
  %Inh: 0%
ADCK4
  %Inh: 10%
AKT1
  %Inh: 2%
AKT2
  %Inh: 0%
AKT3
  %Inh: 10%
ALK
  %Inh: 0%
AMPK-alpha1
  %Inh: 0%
